# Publication PMC8384837, “Expanding the binding specificity for RNA recognition by a PUF domain”
# Legend:
# Experiment in all cases: yeast three-hybrid, YBZ-1, SC-Leu-His + 0.5 mM 3-AT, 4 days
# Settings in all cases: tags: N-Gal4 AD-HA kept; label: inside an RPR1-promoter hybrid RNA with tandem MS2 sites; ssRNA
# PUM1 PUF domain R8-VFK = PUM1 PUF domain R8-VFK (Homo sapiens, UniProt Q14671 828-1176, N1122V;Y1123F;Q1126K)
# Outline: (§1)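 Repeat regions from input (SC-Leu) and selection (SC-Leu-His + 0.5 mM 3-AT) plates were PCR-amplified and Illumina-sequenced after four days of growth. The cells were strain YBZ-1 with a LexA–MS2 coat fusion and a HIS3 reporter, co-expressing Pumilio-1 PUF domain libraries and matching RNA elements from a centromeric plasmid. The interaction score is the log change in variant frequency from input to selection, taken in log2 with a pseudocount of 1 for absent variants.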
# PUM1 PUF domain R5-RYE = PUM1 PUF domain R5-RYE (Homo sapiens, UniProt Q14671 828-1176, C1007R;R1008Y;Q1011E)
# Outline: as §1
# PUM1 PUF domain R5-SKC = PUM1 PUF domain R5-SKC (Homo sapiens, UniProt Q14671 828-1176, C1007S;R1008K;Q1011C)
# Outline: as §1
# PUM1 PUF domain R6-NRS = molecular target: T1, PUM1 PUF domain R6-NRS (Homo sapiens, UniProt Q14671 828-1176, Y1044R;Q1047S)
# T1 sequence: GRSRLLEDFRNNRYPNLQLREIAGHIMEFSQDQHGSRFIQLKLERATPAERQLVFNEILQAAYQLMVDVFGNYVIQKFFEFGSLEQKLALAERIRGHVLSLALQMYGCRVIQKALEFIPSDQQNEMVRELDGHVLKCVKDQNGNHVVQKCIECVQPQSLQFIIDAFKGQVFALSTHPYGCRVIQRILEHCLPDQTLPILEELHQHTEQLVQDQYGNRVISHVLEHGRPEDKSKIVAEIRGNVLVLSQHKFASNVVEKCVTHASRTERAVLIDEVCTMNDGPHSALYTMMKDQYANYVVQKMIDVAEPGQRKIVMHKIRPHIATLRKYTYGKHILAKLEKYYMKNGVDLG
# Outline: as §1
# PUM1 PUF domain R4-RIY = PUM1 PUF domain R4-RIY (Homo sapiens, UniProt Q14671 828-1176, N971R;H972I;Q975Y)
# Outline: as §1
# PUM1 PUF domain R4-GPY = PUM1 PUF domain R4-GPY (Homo sapiens, UniProt Q14671 828-1176, N971G;H972P;Q975Y)
# Outline: as §1
sequence,measurement,setting,value
GGCUAGAACUAGUGGAUCCCCCGGCGCCCGGCGGCUCGAGCCCGGGUAAGCGUAAAUAGUCUGCAUGCCGCCGGGCGCCAUGCCUGCAGGUCGACUCUAGAAAACAUG,binding signal,PUM1 PUF domain R8-VFK,4.7 log2 enrichment (interaction score)
GGCUAGAACUAGUGGAUCCCCCGGCGCCCGGCGGCUCGAGCCCGGGUAAGUGUUAAUAGUCUGCAUGCCGCCGGGCGCCAUGCCUGCAGGUCGACUCUAGAAAACAUG,binding signal,PUM1 PUF domain R5-RYE,4.59 log2 enrichment (interaction score)
same,binding signal,PUM1 PUF domain R5-SKC,3.5 log2 enrichment (interaction score)
GGCUAGAACUAGUGGAUCCCCCGGCGCCCGGCGGCUCGAGCCCGGGUAAGUGUAAAUAGUCUGCAUGCCGCCGGGCGCCAUGCCUGCAGGUCGACUCUAGAAAACAUG,binding signal,PUM1 PUF domain R6-NRS,3.98 log2 enrichment (interaction score)
same,binding signal,PUM1 PUF domain R4-RIY,7.23 log2 enrichment (interaction score)
same,binding signal,PUM1 PUF domain R4-GPY,2.92 log2 enrichment (interaction score)
GGCUAGAACUAGUGGAUCCCCCGGCGCCCGGCGGCUCGAGCCCGGGUAAGUGUCAAUAGUCUGCAUGCCGCCGGGCGCCAUGCCUGCAGGUCGACUCUAGAAAACAUG,binding signal,PUM1 PUF domain R5-SKC,1.38 log2 enrichment (interaction score)
